Screening data: PubChem BioAssay, Broad Institute
Rows were chosen to be rich in hits. Some 3.7% of all compounds tested hit in one or more screens of this group.
Ecoli rRNA inh: selective bacterial rRNA inhibition in E. coli | AID 720706 | actives 1.6% (n = 350,000) | E. coli WT GFP vs humanized-ribosome RFP mutants, fluorescence, 24 h; stronger effect = lower value; DMSO median 0, no signal -100 | GFP signal change (wild-type ribosome), % (test concentration not listed);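 active means significant combined selectivity score with lowered wild-type GFP, culture density cut under 30%, mutant RFP and density less affected; inactive means any of these conditions unmet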
Wnt act: activates Wnt/beta-catenin signaling in a reporter cell assay. activator, plate reader. activation, % at 9.35 µM. actives 1.2% (n = 300,000). AID 743398; in the data active means activation above about 30%, passing the limit was not always enough; inconclusive means no clear call, values can overlap the other calls
MITF act: MITF TRPM1 promoter activation in melanoma cells. SK-MEL-5 TRPM1-promoter luciferase, 24 h; % of positive control, neutral wells = 0. actives 0.75% (n = 300,000). AID 588334. activation, % at 12.5 µM;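 active means mean activation of at least 80% with every replicate also reaching 80%; inconclusive means mean reaches 80% but some replicate falls short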
MLL AF4-AF9 inh: blocks AF4 peptide binding to human AF9. inhibition, % at 10 µM. actives 0.47% (n = 350,000). AlphaScreen, biotin-AF4 peptide binding to FLAG-AF9. AID 651704;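 active means every replicate reaching a set inhibition limit, whatever the replicate mean, cut at about 25% in these data; inconclusive means mean inhibition reaches that limit but some replicates miss it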
Target sequence (P42568 whole entry, looked up): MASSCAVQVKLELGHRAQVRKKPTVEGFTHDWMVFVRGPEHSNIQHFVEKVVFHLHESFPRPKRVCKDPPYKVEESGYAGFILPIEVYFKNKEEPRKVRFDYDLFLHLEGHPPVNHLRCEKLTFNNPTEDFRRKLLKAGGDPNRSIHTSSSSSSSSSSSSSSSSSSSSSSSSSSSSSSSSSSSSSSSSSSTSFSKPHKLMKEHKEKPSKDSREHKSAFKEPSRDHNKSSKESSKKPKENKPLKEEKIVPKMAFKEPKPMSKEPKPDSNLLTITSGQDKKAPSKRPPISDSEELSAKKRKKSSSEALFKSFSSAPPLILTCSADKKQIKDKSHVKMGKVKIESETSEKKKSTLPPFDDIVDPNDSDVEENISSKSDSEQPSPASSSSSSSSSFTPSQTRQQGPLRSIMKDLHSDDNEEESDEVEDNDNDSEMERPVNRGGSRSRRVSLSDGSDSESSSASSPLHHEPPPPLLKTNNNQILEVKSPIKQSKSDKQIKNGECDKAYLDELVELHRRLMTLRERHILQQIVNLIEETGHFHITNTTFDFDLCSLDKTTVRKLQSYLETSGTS
esBAF inh: inhibitors of esBAF chromatin remodeling in mouse ES cells; Bmi1-luciferase knock-in reporter, 24 h; 100% = twice the neutral-well signal; reporter increase, % at 12.5 µM; actives 2% (n = 350,000); AID 602393; in the data active means activation above about 40%; inconclusive means no clear call, values can overlap the other calls;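 further: a rise in the Bmi1 reporter signal indicates esBAF inhibition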
A number is an active result; 0 = inactive; ? = inconclusive; - = no result shown.

SMILES | Ecoli rRNA inh | Wnt act | MITF act | MLL AF4-AF9 inh | esBAF inh
O=C(N/N=C\c1ccc(Cl)s1)c1cccs1 | - | - | 0 | - | 72
O=C1c2ccccc2-c2onc3ccc(N4CCCC4)c1c23 | 0 | 0 | 0 | 28.4 | -
Cc1ccsc1C(=O)NCCc1c[nH]c2ccccc12 | 0 | 0 | 0 | 0 | 50
O=C(NNC(=O)c1ccccc1F)c1ccc(Cl)c(S(=O)(=O)N2CCOCC2)c1 | - | 0 | 0 | 0 | 0
[O-]/[N+](=N\Nc1ccc(Cl)cc1)c1ccccc1 | 0 | 0 | 0 | 0 | 52
O=C(C1CC1)N1CCc2cc(Br)cc(S(=O)(=O)N3CCCCCC3)c21 | - | 41 | - | - | -
C[C@H]1CN([C@@H](C)CO)C(=O)c2cc(C#CCN(C)C)cnc2O[C@H]1CN(C)C(=O)Cc1ccncc1 | 0 | - | - | 0 | 0
CCOc1ccc(NC(=O)Nc2cccc(C)n2)cc1 | 0 | 0 | 0 | 0 | 56.8
O=C(OCC(=O)N1CCCCCC1)c1cccs1 | - | - | 0 | - | 45
CCc1ccc2nc(N3CCN(C(=O)C(C)(C)C)CC3)sc2c1 | 0 | 0 | 0 | 0 | ?
O=S(=O)(/N=C(/Nc1nccs1)c1ccc(F)cc1)c1ccccc1 | 0 | 0 | 0 | 0 | 0
O=C(c1ccccc1)N1C[C@H]2[C@@H](c3ccccc31)[C@@H](CO)N2C(=O)Nc1ccccc1Cl | 0 | - | - | 0 | 0
Cc1cc(NC(=O)CCCS(=O)(=O)c2nc(-c3cccs3)cc(C(F)(F)F)n2)no1 | 0 | 0 | 0 | - | -
Clc1cccc(N/N=C/c2ccncc2)c1 | - | 0 | 101 | - | -
C[C@H](CO)N1C[C@H](C)[C@H](CN(C)Cc2ccc(C(F)(F)F)cc2)Oc2ccc(NC(=O)CCN3CCOCC3)cc2CC1=O | 0 | - | - | 0 | 0
CCCn1nnc(NC(=O)c2ccc(-c3ccccc3)cc2)n1 | 0 | 0 | 92 | 0 | 41
O=C(Nc1ccc(S(=O)(=O)N2CCCC2)cc1)c1cncc(Br)c1 | 0 | 0 | 0 | 0 | 0
CC(C)NC(=O)Nc1ccc2c(c1)C(=O)N([C@H](C)CO)C[C@@H](C)[C@@H](CN(C)C(=O)NC(C)C)OCCCC[C@H](C)O2 | 0 | - | - | 0 | -
CCC(=O)Nc1ccc2oc(-c3cccc(C)c3)nc2c1 | - | - | 0 | - | 0
C/C(=N\NC(N)=O)c1ccc(-n2ccnc2)cc1 | -16 | 0 | 0 | 0 | 0
COc1ccc(NC(=O)c2c(NC(=O)CCC(=O)O)sc(-c3ccccc3)c2C)cc1 | 0 | 34 | 0 | 0 | -
CC(=O)Nc1cccc(/C(C)=N/NC(=O)c2ccc(CN3CCOCC3)cc2)c1 | 0 | 0 | 0 | 0 | -
Cc1ccc(CNC(=O)CN(C(=O)C2(C)CC(=O)N=C3C=CC=CN32)c2ccccc2F)cc1 (stereo not drawn) | 0 | 0 | 0 | 0 | 0
COc1ccc(-c2cc(-c3cc(F)ccc3O)[nH]n2)cc1OC | -33 | 0 | 100 | 0 | ?
CC(C)(C)c1ccc(-c2nnc(N)o2)cc1 | - | 42 | 0 | 0 | 58
SMILES | Ecoli rRNA inh | Wnt act | MITF act | MLL AF4-AF9 inh | esBAF inh
COC(=O)C(Cc1c[nH]c2ccccc12)NC(=O)c1cncc(Br)c1 (stereo not drawn) | 0 | 0 | 0 | 0 | 0
CC(=O)Nc1cccc(-n2nnc(SCC(=O)c3ccccc3)n2)c1 | -36 | 60 | - | 0 | 0
CCOC(=O)C1CCN(C2=NC(=O)/C(=C/c3ccc(Cl)cc3)S2)CC1 | 0 | 0 | 0 | 0 | 0
O=C(/C=C/c1ccccc1)Nc1cccc(C(=O)NCCc2ccccc2)c1 | 0 | 0 | ? | 0 | 62
CCOc1cc(C2Nc3ccccc3C(=O)N2c2ccccc2)c(Br)cc1OCC(=O)O (stereo not drawn) | - | - | 0 | - | -
COc1cccc2cc(C(=O)OCC(=O)N3CC(C)OC(C)C3)c(=O)oc12 (stereo not drawn) | 0 | 0 | 0 | 0 | 64
CCN(CC)c1ccc2cc(-c3nnc(-c4ccncc4)o3)c(=O)oc2c1 | - | - | 0 | - | 44
CC(=O)Nc1nc(=O)c2ccccc2s1 | 0 | 0 | 0 | 0 | 0
CCOC(=O)c1c(C)[nH]c(N=Nc2cccc(C)c2)c1C | - | - | 103 | - | 79
CCOc1ccccc1N1CCN(C(=S)NCc2ccccc2)CC1 | -22.4 | 0 | 0 | 0 | 0
N/C(=N/OC(=O)c1ccc(Cl)cc1)c1ncc([N+](=O)[O-])s1 | 0 | 0 | - | 0 | -
CN(c1ccccc1)S(=O)(=O)c1ccc(NC(=O)c2ccc(F)cc2)cc1 | -28 | 0 | 0 | 0 | -
COc1ccc(/C=C2\COc3ccccc3C2=O)c(OC)c1 | 0 | 0 | 0 | 0 | 62.6
O=C(OCc1cn([C@H]2C[C@H](c3ccc(Cl)cc3)N(Cc3cccs3)C[C@@H]2O)nn1)c1ccccc1 | -5.0 | 0 | - | 0 | 0
Cc1[nH][nH]c(=O)c1[C@@H](c1ccccc1[N+](=O)[O-])C(C#N)C#N | 0 | 0 | 0 | 0 | 0
O=C(COc1ccccc1)N1CCN(c2nnc(-c3ccccc3)c3ccccc23)CC1 | - | - | - | - | 0
CCCCn1cnc2c(SCc3ccccc3)nc(N)nc21 | 0 | 0 | 0 | 0 | 50
Oc1ccc(-c2csc(-c3cccnc3)n2)cc1O | 0 | 0 | 0 | 0 | -
Cc1cccc(C(=O)OCC(=O)Nc2nccs2)c1 | - | 0 | 0 | - | 0
Clc1ccc(-n2ncc3c(NCc4ccccn4)ncnc32)cc1 | - | 0 | 0 | - | 68
Cc1cc(C(=O)C(C)Sc2cccc[n+]2[O-])c(C)n1-c1ccc(Cl)cc1 (stereo not drawn) | 0 | 0 | 0 | 0 | 62
CCOc1ccc(NC(=O)c2ccc(CC)s2)c([N+](=O)[O-])c1 | 0 | 0 | 0 | 0 | 50
N#Cc1ccc(C(=O)Nc2cc(-c3ccc(F)cc3)nn2-c2ccccc2)cc1 | 0 | 0 | 0 | 0 | 0
S=C(c1ccc(-c2ccc(Cl)cc2Cl)o1)N1CCCCC1 | - | 0 | 0 | - | 53
O=C(Nc1ccc(N2CCOCC2)c(Cl)c1)c1cccnc1 | - | - | 0 | - | 0
SMILES | Ecoli rRNA inh | Wnt act | MITF act | MLL AF4-AF9 inh | esBAF inh
COc1cc(CN2CC3(CCN(C(=O)Nc4cccc(F)c4)CC3)c3c(n(C)c4cc(OC)ccc34)[C@H]2CO)cc(OC)c1 | 0 | - | - | - | -
C[C@@H]1CN([C@@H](C)CO)C(=O)c2cc(NC(=O)Cc3cn(C)c4ccccc34)ccc2O[C@H]1CN(C)C(=O)Nc1cccc2ccccc12 | 0 | - | - | 0 | 0
CCOc1ccc(/C=C2\CCc3ccccc3C2=O)cc1 | 0 | 0 | 94.9 | 0 | 0
COC(=O)c1cccc(NC(=O)Nc2ccc(Cl)c(Cl)c2)c1 | 0 | 0 | 0 | 0 | 71.1
O=C(COC(=O)c1ccc(O)cc1)Nc1ccc(OC(F)F)cc1 | 0 | 0 | 0 | 0 | 0
CCN1CCN(C(=O)c2cc(COc3ccc(C(C)=O)cc3OC)on2)CC1 | 0 | 38.4 | 0 | 0 | 71.5
CCN1CCN(C(=O)CS(=O)(=O)Cc2nc(-c3ccccc3C)oc2C)CC1 | 0 | 0 | 0 | 0 | 0
Cc1cc(CN(C)C(=O)c2ccc(OC3CCN(Cc4ccccn4)CC3)cc2)on1 | 0 | 0 | 0 | 0 | 0
Cc1cccc(-c2cccc(NC(=O)C3CCCN(C(=O)c4csc(C)n4)C3)c2)c1 (stereo not drawn) | 0 | 0 | 0 | 0 | 0
O=c1c2ccccc2c2ccccc2c(=O)n1-c1ccccc1 | 0 | 0 | 0 | 0 | -
CN1CCC(NC(=O)NC2CCCCC2)CC1 | 0 | 0 | 0 | 0 | 0
